# Screening results from PubChem BioAssay.
# HEK293 tox = cytotoxicity in counter-screen for GLP-1R inverse agonists | HEK293 cAMP-luciferase reporter cells, luminescence, 24 h | Potency, µM (highest dose often 38.3 µM), without a hit: at the highest dose activity change, negative = inhibition, most hits filed as inhibitors | 0.13% of 410,000 active | AID 624418;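 note: loss of luciferase light is scored as toxicity; potency is the fitted concentration of half-maximal effect; % is set by controls: 0 for no effect and ±100 for the full control effect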
#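 Here, cytotoxicity is scored as loss of luminescence. The MLSMR collection was tested on cells seeded in medium containing 10% Nu serum, with a 24 hr compound exposure preceded by 12 hours of culture.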
# LDHA block = inhibitors of human lactate dehydrogenase A. P00338. purified LDHA, NADH/diaphorase-resazurin fluorescence; hits give low values. activity change, % (values are at about 110 or 230 µM). 0.15% of 480,000 active; in the data active = activity change below about -30%; inconclusive = mostly about -25% to -30%;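 note: plate controls were DMSO wells for no effect and wells without enzyme for full effect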
#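 Resorufin fluorescence (ex540/em590), read at 0 and 20 min after diaphorase/resazurin addition, reports the NADH left after a 5 min room-temperature reaction of 2 nM human LDH5 with 0.06 mM NADH and 0.2 mM pyruvate.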
# PTHR1 agonist = activates the human parathyroid hormone receptor PTHR1; Q03431; HEK293 GP2 PTHR1 cells, GloSensor cAMP luminescence, 1 h; Potency, µM (titrated, usually from 115 µM), without a hit: at the highest dose activation, hits mostly activators; 0.075% of 410,000 active; note: potency is the fitted concentration of half-maximal effect; nearly all actives have a fitted effect of over 55% in size
#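 HEK-293-derived GP2 cells expressing PTHR1 and a GloSensor cAMP reporter, 3,000/well, plated overnight, given luciferin plus IBMX (each 0.5 mM as added) for 1 h at 37 °C, then compound for 1 h at 37 °C. Luminescence was read after 15 min at room temperature.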
# GLP1R ag = agonists of human GLP-1 receptor | P43220 | HEK293 GLP-1R CRE-luciferase, luminescence, 4-6 h; cells express a hypersensitive GLP-1R form | Potency, µM (doses to about 45.6 µM), for the others: at the highest dose activation, usual class: activators | 0.007% of 380,000 active | AID 624172; note: potency is the fitted concentration of half-maximal effect; % of control where 0% means no effect
# mIDH1 inhibitor = human IDH1 R132H inhibition. Potency, µM (doses to about 76.6 µM), without a hit: at the highest dose activity change, negative = inhibition, most hits filed as inhibitors. 0.093% of 390,000 active. IDH1-R132H enzyme, NADPH consumption, diaphorase/resazurin fluorescence; note: potency is the fitted concentration of half-maximal effect; % is set by controls: 0 for no effect and ±100 for the full control effect; nearly all actives have a fitted effect of over 65% in size
# Target sequence (O75874 whole entry R132H, stated change not applied): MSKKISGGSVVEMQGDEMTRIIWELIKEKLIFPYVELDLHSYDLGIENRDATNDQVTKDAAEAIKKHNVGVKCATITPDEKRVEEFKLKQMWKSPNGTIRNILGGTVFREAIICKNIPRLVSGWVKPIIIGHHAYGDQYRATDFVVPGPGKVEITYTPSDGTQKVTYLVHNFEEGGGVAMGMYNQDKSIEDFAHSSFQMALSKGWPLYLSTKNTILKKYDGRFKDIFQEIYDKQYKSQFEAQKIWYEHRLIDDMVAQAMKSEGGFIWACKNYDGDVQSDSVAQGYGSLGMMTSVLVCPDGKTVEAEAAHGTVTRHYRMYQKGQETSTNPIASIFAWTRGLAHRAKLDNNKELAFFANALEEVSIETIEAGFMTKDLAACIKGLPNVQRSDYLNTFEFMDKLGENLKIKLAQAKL
#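 IDH1-R132H (0.5 ug/mL) preincubated 30 min with compound, then NADPH (0.016 mM) and alpha-KG (2 mM) added; 80 min at RT, pH 7.5. Remaining NADPH coupled via diaphorase/resazurin to fluorescence (540/590 nm); concentration-response curves normalized to no-enzyme control.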
# GLP-1R inv ag = acts as inverse agonist at human GLP-1 receptor. HEK293 GLP-1R CRE-luciferase, luminescence, 24 h; GLP-1R form is constitutively active. 1.6% of 410,000 active. Potency, µM (highest dose often 38.3 µM), inactives show at the top dose activity change, negative = inhibition, most hits filed as inhibitors. P43220; note: potency is the fitted concentration of half-maximal effect; % is set by controls: 0 for no effect and ±100 for the full control effect; nearly all actives have a fitted effect of over 55% in size
#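 Constitutively active GLP-1R drives a cAMP-responsive luciferase in stably transfected HEK293 cells; test compounds are added after overnight (12 h) attachment and left 24 hr, and signal loss in luminescence marks inhibition.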
# Numbers without * were called inactive; i = inactive; ? = inconclusive; . = not tested or not shown; ! = not confirmed by another sample; [ ] = dose if it differs, or a comment. Shown are actives, neighbours in structure and some others; about 1.7% of the full set was active somewhere. Unless noted, calls come from the whole dose curve; as a rule, active = well fitted curve in the direction sought with a large enough effect; inconclusive = small, poorly fitted or top-dose-only effect, or another doubt; inactive = no such curve, though single readings can be large; an effect the other way counts as inactive or inconclusive.
SMILES,HEK293 tox,LDHA block,PTHR1 agonist,GLP1R ag,mIDH1 inhibitor,GLP-1R inv ag
Cc1ccc(CSC2=Nc3ccccc3C3=NC(CCC(=O)NCc4cccs4)C(=O)N23)cc1 (stereo unspecified),-1%,0,i,.,15%,19%
CC(C)(C)c1ccc(S(=O)(=O)N2CCN(CCC#N)CC2)cc1,3%,1,-41%,-3%,11%,10%
CC(C)(C)NCC(O)(c1ccc(Cl)cc1)c1ccc(Cl)cc1,?,-2,-15%,0%,3%,4.5µM*
Cc1cccc(-n2c(SCc3ccc([N+](=O)[O-])cc3)nnc2-c2c[nH]c3ccccc23)c1,4%,-2,-20%,5%,0%,3.2µM*
Cc1[nH]c2ccc(C(=O)NCCCN3CCCCC3)cc2c1C,3%,1,18µM*!,-5%,7%,22%
COc1cc(C(=O)O[C@H]2C/C(C)=C/CC[C@@]3(C)O[C@@H]3[C@H](O)[C@@H]2C(C)C)cc(OC)c1OC,6%,1,-39%,8%,20%,13µM*
CCN=C1S/C(=C\c2cn(CC)c3ccccc23)C(=O)N1CC,-9%,-2,-1%,14µM*,4%,?
CCCCN(CC)CCCNC(=O)c1cc2c(=O)n(CC)c3ccccc3c2s1,38%,3,i,7%,3%,2.8µM*
Cc1cccc(C)c1OCc1cc(C(=O)N2CCN(c3ccccc3)CC2C)no1 (stereo unspecified),-4%,8,-50%,4%,9%,?
O=C(Nc1ccc(F)c(Cl)c1)Nc1nnc([C@H]2C[C@H](O)[C@@H](CO)O2)s1,2%,-48*,-24%,-6%,.,5%
CCc1cccc2c(C(=O)Cn3nnc(-c4ccccc4C)n3)c[nH]c12,.,2,.,.,.,.
Cc1cccc(C(=O)NNC2=C(C(=O)C(F)(F)F)CCC2)c1O,?,-6,-19%[57.5 µM],-10%,11%,2.8µM*
CC(C)(C)c1ccc(C(=O)N2CCC(=O)N(C(COCc3ccccc3)Cc3ccccc3)CC2)cc1 (stereo unspecified),?,6,-91%,7%,10%,?
O=C(CNCCN1CCOCC1)Nc1ccccc1Sc1ccccc1,-8%,-31*,i,15%,11%,3%
COc1ccc(N(Cc2cccs2)C(=O)COc2cccc(C)c2C)cc1,-7%,1,-28%,.,-4%,?
CC(=O)Nc1nc(-c2ccc3c(c2)CCN3C(=O)C2CC2)c(C)s1,16%,2,-24%,17%,-8%,0.63µM*
Cc1ccc(-c2nc3cc(C)c(Br)c(C)n3c2Cc2cccc(Cl)c2)cc1,3%,-1,-5%,-1%,.,9%
CCOC(=O)C1=C(C)NC(C)=C(C(=O)OCC)C1C(=O)OCC(=O)N1c2ccccc2CC1C (stereo unspecified),-8%,-2,i,13%,1%,?
COC(=O)CSc1nc(N2CCCCC2)c2c(c1C#N)CCCC2,21%,-2,i,-1%,10%,10µM*
CCN(CC)CCCn1c2c(c(SCC(=O)Nc3nc4ccccc4s3)nc1=O)CCC2,?,1,-6%,-3%,-7%,?
Cc1cccc(COCC(Cc2ccccc2)N2CCN(C(=O)c3ccc(Cl)c(Cl)c3)CCC2=O)c1 (stereo unspecified),?,0,-16%,9%,0%,?
CCOc1ccc(NC(=O)C2C3CC/C=C\CCC32)cc1 (stereo unspecified),-6%,-4,i,5%,5%,-27%
Cc1cc(C(=O)COC(=O)Cc2n[nH]c(=O)c3ccccc23)c(C)n1C1CC1,.,-11,.,.,.,.
CC(C)OCCN1CCC(N2CCCC2)CC1,.,-1,.,.,.,.
O=C(NCc1ccco1)C1c2ccccc2C(=O)N(C2CCCC2)C12CCCC2 (stereo unspecified),.,-1,.,.,.,.
SMILES,HEK293 tox,LDHA block,PTHR1 agonist,GLP1R ag,mIDH1 inhibitor,GLP-1R inv ag
CC(C)c1noc(CSc2nc(-c3ccco3)nc3ccccc23)n1,.,0,.,.,.,.
COc1ccccc1-c1cc(C(F)(F)F)nc(S(=O)(=O)CCCC(=O)Nc2cccnc2Cl)n1,8.9µM*,-10,-27%,-3%,-1%,?
COc1ccc2nc(Cl)cc(Cl)c2c1,3%,-5,i,10%,-8%,0%
CCCC(=O)C1=C(O)C(C(=O)OC)C(C)(C)CC1=Nc1cccc2ccccc12 (stereo unspecified),-4%,6,-4%[57.5 µM],-6%,7%,7.9µM*
O=C1CN(C(=O)c2ccc(Br)o2)C(c2ccccc2)c2cc(F)ccc2N1 (stereo unspecified),-27%,1,i,6%,-4%,7.9µM*
Cc1ccc(C(=O)C(C)OC(=O)C2CCN(c3ccc(C(F)(F)F)cn3)CC2)cc1 (stereo unspecified),7%,-2,-28%,10%,1%,10µM*
O=C(COc1ccccc1)NC1CCCCCCC1,0%,-1,-20%,5%,-1%,11µM*
FC(F)(F)c1ccc(C2[C@H]3CN(Cc4cccnc4)[C@H](c4ccccc4)C34CC2(c2cccnc2)C4)cc1 (stereo partly specified),?,1,-18%,-4%,-30%,11µM*
COc1ccc(NC(=O)C2=C(C)C(=O)OC23CCC(C)CC3)cc1Cl (stereo unspecified),-7%,2,i,1%,4%,7.9µM*
CN(C)c1ccc(C(=O)C(O)c2ccccc2Cl)cc1 (stereo unspecified),-2%,1,-67%,17%,-5%,-27%
COc1ccc(NC(=O)CN(C)C(=O)c2cn(-c3ccccc3)nc2-c2cccs2)cc1,-4%,-5,i,-1%,8%,11µM*
CN(c1ccccc1)S(=O)(=O)c1cc(C(=O)N2CCN(c3ccccn3)CC2)ccc1Cl,-24%,-6,-25%[57.5 µM],-13%,1%,13µM*
CCOc1cc(/C=C2\C(=O)N(Cc3ccc(C)cc3)C(C)=C2C(=O)OC)ccc1O,-25%,34,-10%,-12%,3%,?
CCCC(c1nnnn1Cc1ccc(OC)cc1)N1CCN(c2ccccc2OC)CC1 (stereo unspecified),0%,-2,-22%,16%,8%,10µM*
C/C(=N/NC(=S)NCc1ccccc1)c1ccc(-c2ccccc2)cc1,.,-1,.,.,.,.
NC(=O)c1ccc(-c2ncc(-c3ccccc3)o2)cc1,5%,-16,-30%,-5%,3%,5.6µM*
N#CC(c1ccc(F)cc1)c1ccc(C(=O)c2ccc(F)cc2)cc1 (stereo unspecified),20%,-2,-17%[57.5 µM],11%,14%,?
Cc1cccc(NC(=O)C(c2ccccc2Cl)N2CCOCC2)c1 (stereo unspecified),-1%,-2,-22%,2%,3%,?
CS(=O)(=O)c1ccc(C(=O)OCC(=O)NC(=O)NC2CCCCC2)cc1[N+](=O)[O-],.,-1,.,.,.,.
CC(=O)Oc1ccc(C(=O)Nc2ccc3c(c2)OCCO3)cc1,8%,2,0%,0%,6%,?
